Assay results published in PubChem BioAssay (NCATS).
Results filed as inconclusive are left out. The source made the active and inactive calls. The call rests on the fitted dose curve; in most records, active means well fitted curve in the direction sought with a large enough effect; inconclusive means small, poorly fitted or top-dose-only effect, or another doubt; inactive means no such curve, though single readings can be large; an effect the other way counts as inactive or inconclusive.

Key:
[1] = KB-3-1 Cancer Cell Toxicity qHTS against the NCATS CANVASS Library (AID 1347366); details: KB-3-1 viability, CellTiter-Glo luminescence, 72 h; series mostly up to 46.1 µM; further: nearly all actives have a fitted effect of over 75% in size
Method in brief: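 CellTiter-Glo luminescence measured viability after 72 h at 37C. KB-3-1 cells were seeded at 500 per well in DMEM/10% FBS.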

[2] = qHTS for ATAD5 Agonist screened against the NCATS CANVASS Library (AID 1347367); details: HEK293T ATAD5-luciferase reporter, luminescence, 16 h; series mostly up to 46.1 µM;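 further: luciferase reporter driven by ATAD5 which rises upon DNA damage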
Method in brief: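 Genotoxicity via ATAD5-luciferase luminescence after 16 h compound exposure (11-point series) at 37C in HEK293T-ATAD5 cells. CellTiter-Fluor viability read precedes the luminescence read; MMS serves as positive control.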

[3] = MCF7 Cancer Cell Toxicity qHTS against the NCATS CANVASS Library (AID 1347369); details: MCF7 viability, ATP luminescence (CellTiter-Glo), 72 h; series mostly up to 46 µM
Method in brief: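 Cytotoxicity was measured as CellTiterGlo luminescence (ATP) after 72 h at 37 °C. The cells were MCF7 at 500 per well, with an 11-point compound concentration series.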

[4] = qHTS for ATAD5 Antagonist screened against the NCATS CANVASS Library (AID 1347370); details: HEK293T-ATAD5-luc, 5-FUrd stimulated, luminescence, 16 h; series mostly up to 46.1 µM;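 further: HEK293T cells carrying an ATAD5 luciferase reporter co-treated with 10 µM 5-fluorouridine; nearly all actives have a fitted effect of over 65% in size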
From the text: (§1) Natural products and their derivatives continue to be wellsprings of nascent therapeutic potential. However, many laboratories have limited resources for biological evaluation, leaving their previously isolated or synthesized compounds largely or completely untested. To address this issue, the Canvass library of natural products was assembled (https://tripod.nih.gov/canvass), in collaboration with academic and industry researchers, for quantitative high-throughput screening (qHTS) across a diverse set of cell-based and biochemical assays. […] The library was formatted into 1536-well plates and evaluated in 50 qHTS (in an 11-pnt concentration series) bioassays with broad scope of disease-relevant mechanisms. The resulting data set from 50 different assays was then systematically analyzed to identify overall trends and specific natural products with interesting biological activities. […] Luminescence intensity is proportional to ATAD5 expression. […]
ATAD5 Agonist assay protocol: 1. […] A first readout of fluorescence signal was acquired via the ViewLux (PerkinElmer) plate reader using filter sets for AFC (380-400nmEx/505Em) and 1 second exposure setting. […] 8.#A second readout of luminescence signal was acquired via the ViewLux plate reader using a clear emission filter, 10 second exposure setting.

[5] = J3T Cancer Cell Toxicity qHTS against the NCATS CANVASS Library (AID 1347371); details: J3T dog glioma viability, ATP luminescence, 72 h; series mostly up to 46.1 µM;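 further: J3T is a canine glioma cancer cell line seeded at 500 cells per well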
Method in brief: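 Luminescence from CellTiterGlo, reporting cellular ATP, serves as the viability measure after 72 hr compound treatment of J3T canine glioma cells seeded at 500 cells/well.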

[6] = molecular target: Nuclear receptor subfamily 1 group I member 3 (Homo sapiens) (UniProt Q14994); assay: qHTS for Constitutive Androstane Receptor (CAR) Antagonist screened against the NCATS CANVASS Library (AID 1347372); details: HepG2-hCAR-CYP2B6 luciferase, CITCO-stimulated antagonist mode; series mostly up to 46.1 µM;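 further: cells stimulated with 50 nM CITCO agonist so inhibition reflects antagonism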
Sequence of Nuclear receptor subfamily 1 group I member 3 (Homo sapiens) (Q14994 whole entry, looked up): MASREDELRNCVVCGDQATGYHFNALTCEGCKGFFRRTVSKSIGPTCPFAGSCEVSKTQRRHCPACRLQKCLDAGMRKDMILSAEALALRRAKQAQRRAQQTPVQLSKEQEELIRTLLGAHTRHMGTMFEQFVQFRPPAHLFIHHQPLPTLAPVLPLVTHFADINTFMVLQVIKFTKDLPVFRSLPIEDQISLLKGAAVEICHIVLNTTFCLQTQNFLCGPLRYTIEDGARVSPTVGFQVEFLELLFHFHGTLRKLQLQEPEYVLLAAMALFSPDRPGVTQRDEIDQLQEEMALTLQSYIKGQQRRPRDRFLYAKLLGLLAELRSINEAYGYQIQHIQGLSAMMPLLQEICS
Method in brief: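 Antagonist mode: compound added alongside 50 nM CITCO to HepG2-hCAR-CYP2B6 reporter cells, 24hr at 37C. Viability by CellTiter-Fluor fluorescence, then CAR-driven luciferase by ONE-Glo luminescence.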

[7] = molecular target: Nuclear receptor subfamily 1 group I member 3 (Homo sapiens) (UniProt Q14994); assay: qHTS for Constitutive Androstane Receptor (CAR) Agonist screened against the NCATS CANVASS Library (AID 1347373); details: HepG2-hCAR-CYP2B6 luciferase reporter, ONE-Glo luminescence; series mostly up to 46.1 µM;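 further: every well also contained 1.5 µM PK11195 alongside the test compound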
Method in brief: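 Cells were plated and allowed to attach for 4hr, then dosed with compound in an 11-point series alongside 1.5uM PK11195. After 24hr at 37C, viability was measured fluorometrically and CAR-driven CYP2B6 reporter luminescence was recorded.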

[8] = 10-beta competent E. coli microbial cell viability qHTS against the NCATS CANVASS Library (AID 1347376); details: E. coli 10-beta viability, BacTiter-Glo ATP luminescence, overnight; series mostly up to 46.1 µM
From the text: as §1, with “The BacTiter-Glo microbial cell viability assay” for “Luminescence intensity”, “a homogeneous method for determining the number of viable bacterial cells in culture based on quantitation of the ATP present. […] The homogeneous assay procedure involves adding a single reagent (BacTiter-GloTM Reagent) directly” for “proportional”, “bacterial cells in medium and measuring luminescence.” for “ATAD5 expression.”

[9] = DH5-alpha competent E. coli microbial cell viability qHTS against the NCATS CANVASS Library (AID 1347377); details: BacTiter-Glo ATP luminescence, overnight; at 46.1 µM (top of the series)
Method in brief: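 Bacteria were dispensed at 0.2 OD, then compounds were pin-transferred. Plates were incubated overnight at 37C, after which BacTiter-Glo was added and luminescence measured 20 min later.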

[10] = qHTS for H2AX Agonists against the NCATS CANVASS Library (AID 1347378); details: CHO-K1 H2AX phosphorylation, HTRF TR-FRET, 3 h; series mostly up to 76.9 µM
Method in brief: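 Phospho-H2AX (S139) in CHO-K1 lysates measured by HTRF, reported as 665/615 nm emission ratio after 24 hr antibody incubation at room temperature. Cells were first treated with a compound series for 3 hr at 37C (0.76% DMSO final).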

Measured: outcome

COc1ccc2[nH]cc(CCNC(C)=O)c2c1
inactive: all assays above
